# Source: PubChem BioAssay (NCI)
# Several values for one entry are separate records, joined by “and”; a condition that tells them apart may be missing. Equal entries are not always repeated. About 83,000 compounds went through this panel and 20% of them were active in at least one assay; those are over-represented in the sample as a whole.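 The test compound was applied at a single concentration to cells in 96-well plates for 48 hours, and percent growth was recorded.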 Activity calls are given as the source filed them. How the source made its calls: active means growth percent below 10; inactive means the rest.
# Tests used:
# Assay in all cases: NCI-60 one-dose screen, 48 h (100 = growth as untreated, 0 = no growth, -100 = all killed)
# SK-MEL-2 melanoma = conditions: 10 µM
# EKVX NSCLC = conditions: 10 µM
# SN12C renal = conditions: 10 µM
# UO-31 renal = conditions: 10 µM
# TK-10 renal = conditions: 10 µM
# ACHN renal = conditions: 10 µM
# CAKI-1 renal = conditions: 10 µM
# A498 renal = conditions: 10 µM
# CCRF-CEM leukemia = conditions: 10 µM
# MOLT-4 leukemia = conditions: 10 µM unless noted
# SR leukemia = conditions: 10 µM
# RPMI-8226 leukemia = conditions: 10 µM
# OVCAR-8 ovarian = conditions: 10 µM
# OVCAR-5 ovarian = conditions: 10 µM
# OVCAR-4 ovarian = conditions: 10 µM
# SK-OV-3 ovarian = conditions: 10 µM
# IGROV1 ovarian = conditions: 10 µM
# OVCAR-3 ovarian = conditions: 10 µM
# NCI/ADR-RES ovarian = conditions: 10 µM
# HS 578T breast = conditions: 10 µM
Compound,growth (SK-MEL-2 melanoma),growth (EKVX NSCLC),growth (SN12C renal),growth (UO-31 renal),growth (TK-10 renal),growth (ACHN renal),growth (CAKI-1 renal),growth (A498 renal),growth (CCRF-CEM leukemia),growth (MOLT-4 leukemia),growth (SR leukemia),growth (RPMI-8226 leukemia),growth (OVCAR-8 ovarian),growth (OVCAR-5 ovarian),growth (OVCAR-4 ovarian),growth (SK-OV-3 ovarian),growth (IGROV1 ovarian),growth (OVCAR-3 ovarian),growth (NCI/ADR-RES ovarian),growth (HS 578T breast)
COc1cccc(C(c2cc3c(cc2O)OCO3)N2CCOCC2)c1OC (stereo unspecified),101% (inactive),97.7% (inactive),97.8% (inactive),88.7% (inactive),101% (inactive),103% (inactive),94.7% (inactive),75.3% (inactive),97.1% (inactive),96% (inactive),89.5% (inactive),105% (inactive),99.2% (inactive),104% (inactive),99.5% (inactive),101% (inactive),101% (inactive),111% (inactive),104% (inactive),
Cc1c(-c2ccccc2)[nH]c2ccccc12,115% (inactive),104% (inactive),114% (inactive),90.4% (inactive),119% (inactive),100% (inactive),91.5% (inactive),91.3% (inactive),95.1% (inactive),99.6% (inactive),102% (inactive),88.3% (inactive),105% (inactive),99% (inactive),96.7% (inactive),,103% (inactive),105% (inactive),105% (inactive),
O=C1c2cccc3cc([N+](=O)[O-])cc(c23)C(=O)N1CCN1CCCC1,4.73% (active),10.9% (inactive),-18.2% (active),-42.8% (active),-11.3% (active),-57.9% (active),-14% (active),-64.4% (active),-5.62% (active),-17.9% (active),-34.6% (active),-19.1% (active),9.55% (active),-1.73% (active),3.14% (active),-0.119% (active),-2.59% (active),-16.8% (active),-2.54% (active),
O=C(NC(=S)Nc1ccccn1)c1ccccc1,127% (inactive),74.8% (inactive),97.1% (inactive),93.9% (inactive),125% (inactive),95.1% (inactive),82% (inactive),70.5% (inactive),62.2% (inactive),93.1% (inactive),112% (inactive),60.4% (inactive),103% (inactive),89.1% (inactive),62.7% (inactive),107% (inactive),78.7% (inactive),98% (inactive),55.3% (inactive),
Nc1nc(N)c2cc(Sc3ccc4ccccc4c3)ccc2n1,75.3% (inactive),38.2% (inactive),27.9% (inactive),22% (inactive),49.5% (inactive),28.2% (inactive),17.3% (inactive),58.5% (inactive),38.2% (inactive),18.4% (inactive),-26.3% (active),-11.9% (active),34.8% (inactive),50.5% (inactive),,62.3% (inactive),27.8% (inactive),38.8% (inactive),43.9% (inactive),
N#C/C(=C/N1C(=O)/C(=C/c2ccc([N+](=O)[O-])cc2)SC1=S)c1nc2ccccc2s1,94.4% (inactive),82.3% (inactive),89.3% (inactive),64% (inactive),96.3% (inactive),86.5% (inactive),97% (inactive),6.8% (active),84% (inactive),78.8% (inactive),73.8% (inactive),67.4% (inactive),88.4% (inactive),90.3% (inactive),104% (inactive),82.4% (inactive),69.8% (inactive),82.2% (inactive),92.3% (inactive),
CCC(C)(c1ccc(O)c(C)c1)c1ccc(O)c(C)c1,94.4% (inactive),82.5% (inactive),84.9% (inactive),76% (inactive),249% (inactive),98.8% (inactive),62.1% (inactive),110% (inactive),89% (inactive),130% (inactive),113% (inactive),84.1% (inactive),103% (inactive),101% (inactive),91.9% (inactive),50.8% (inactive),85.5% (inactive),102% (inactive),103% (inactive),
O=C1C=CC(=O)N1c1ccc(N2C(=O)C=CC2=O)cc1,108% (inactive),90.8% (inactive),102% (inactive),76.7% (inactive),92% (inactive),92.2% (inactive),69.9% (inactive),149% (inactive),15.9% (inactive),-9.11% (active),0.0539% (active),38.6% (inactive),109% (inactive),97.7% (inactive),101% (inactive),97.3% (inactive),105% (inactive),103% (inactive),102% (inactive),
NCc1c(O)ccc2ccccc12,98.2% (inactive),106% (inactive),90.9% (inactive),81.3% (inactive),108% (inactive),103% (inactive),74.3% (inactive),105% (inactive),93% (inactive),93.3% (inactive),87.8% (inactive),101% (inactive),103% (inactive),96.9% (inactive),111% (inactive),96.9% (inactive),94.7% (inactive),99.4% (inactive),103% (inactive),
Cn1c2nc3ccccc3c-2nc2ccccc21,113% (inactive) and 112% (inactive),81.2% (inactive),95% (inactive) and 87.7% (inactive),71.9% (inactive) and 48.3% (inactive),113% (inactive) and 109% (inactive),94.4% (inactive) and 79.1% (inactive),73.9% (inactive) and 93.6% (inactive),45.9% (inactive) and 80.3% (inactive),95.8% (inactive) and -21.8% (active),97.9% (inactive) and 96.7% (inactive),83.5% (inactive) and 91.1% (inactive),94.9% (inactive) and 96.8% (inactive),93% (inactive) and 88.6% (inactive),103% (inactive) and 86.9% (inactive),89.5% (inactive) and 80.5% (inactive),91.2% (inactive) and 90.8% (inactive),79.8% (inactive) and 61.6% (inactive),99.2% (inactive) and 93.3% (inactive),99.3% (inactive) and 93.6% (inactive),
O=C1C(Cl)=C(Cl)C(Cl)(Cl)C(Cl)C1(Cl)Cl (stereo unspecified),100% (inactive),105% (inactive),88.5% (inactive),84.5% (inactive),98.9% (inactive),100% (inactive),99% (inactive),115% (inactive),94.9% (inactive),94.8% (inactive),90.2% (inactive),98.1% (inactive),106% (inactive),102% (inactive),,103% (inactive),90.9% (inactive),112% (inactive),104% (inactive),
CC[C@@]1(OC(=O)CN(C)C)C(=O)OCc2c1cc1n(c2=O)Cc2cc3c(N)cccc3nc2-1,-17.4% (active),18.2% (inactive),7.95% (active),-50.8% (active),20.1% (inactive),-49% (active),-20.1% (active),-56.6% (active),5.31% (active),-0.423% (active),-3.07% (active),2.58% (active),14.5% (inactive),15.1% (inactive),10.2% (inactive),2.84% (active),-3.28% (active),-34.2% (active),5.59% (active),62.5% (inactive)
COc1ccc(C(C#N)=C2C=CC(=NO)C=C2)cc1,,125% (inactive),95.8% (inactive),67% (inactive),12.9% (inactive),78.5% (inactive),93.6% (inactive),114% (inactive),29.8% (inactive),58.4% (inactive),49.8% (inactive),22% (inactive),80.3% (inactive),137% (inactive),91.7% (inactive),114% (inactive),60.9% (inactive),87.3% (inactive),94.8% (inactive),
O=C(O)c1ccccc1.[Ag],122% (inactive),103% (inactive),102% (inactive),103% (inactive),109% (inactive),111% (inactive),90.2% (inactive),,15.4% (inactive),102% (inactive),102% (inactive),96.9% (inactive),96.8% (inactive),102% (inactive),95% (inactive),109% (inactive),116% (inactive),113% (inactive),93.2% (inactive),114% (inactive)
O=[N+]([O-])c1cc(S(=O)(=O)Nc2ccccc2)ccc1Cl,93.3% (inactive),86.1% (inactive),95.7% (inactive),76.7% (inactive),99.1% (inactive),94.2% (inactive),77.3% (inactive),96.8% (inactive),85.9% (inactive),89% (inactive),,88.4% (inactive),91.5% (inactive),101% (inactive),97% (inactive),96.3% (inactive),96.1% (inactive),106% (inactive),99.6% (inactive),
